# Assay outcomes deposited in PubChem by National Center for Advancing Translational Sciences (NCATS).
# Rows were chosen to be rich in hits. Some 10% of all compounds tested hit in one or more screens of this group.
# PNC inhibitor: inhibitors of perinucleolar compartment assembly. activity change (PNC), negative = inhibition, % at 10 µM. 3.1% of 140,000 active. PC3M PTB-GFP, PNC prevalence imaging, 16 h; stronger effect = lower value. AID 2417;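 active means readout at or below -70, meaning at least 70% loss of cells showing the perinucleolar compartment, a nuclear body marking cancer cells; inconclusive means readout between -30 and a set limit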;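 further: plate controls were DMSO wells for no effect and camptothecin positive control wells for full effect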
#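 PC3M cells stably expressing PTB-GFP, 750–1000 cells/well, treated 16 h at 37 °C with compound (23 nl of library stock), in duplicate. After paraformaldehyde fixation and Hoechst stain, imaged at 20x; PNC prevalence scored by image analysis.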
# ALOX12 inhib: blocks human 12-lipoxygenase activity. Potency, µM (doses to about 57.1 µM), for inactives: top-dose activity change, negative = inhibition, hits mostly inhibitors. purified 12-hLO, xylenol orange hydroperoxide absorbance. 0.12% of 150,000 active. P18054. AID 1452; active means well fitted inhibition curve with a large enough effect; inconclusive means small, poorly fitted or top-dose-only effect; further: potency means the concentration at half of the fitted maximal effect; nearly all actives have a fitted effect of over 55% in size
#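 Hydroperoxide output read as Fe(III)-xylenol orange absorbance, 573-to-405 nm ratio, after 30 min reaction with 40 uM arachidonic acid. Enzyme: 150 nM purified human 12hLO, 15 min compound preincubation; 25 mM Hepes pH 7.0, room temperature.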
# Lamin A splicing: modulators of lamin A splicing; 0.01% of 200,000 active; Potency, µM (titrated, usually from 46.1 µM), without a hit: at the highest dose ratio change, negative = inhibition, hits mostly inhibitors; HeLa LMNA splicing GFP/RFP minigene ratio, 48 h; AID 1487; active means well fitted inhibition curve with a large enough effect in the signal ratio, with a control signal flat, not every such curve was filed as active; inconclusive means small, poorly fitted or top-dose-only effect, or effect the other way, or a change in a side signal; the % refers to the signal ratio; further: potency means the concentration at half of the fitted maximal effect
#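 Read-out is the ratio of GFP to DsRed2 object intensity, acquired by 488 nm laser-scanning cytometry on HeLa lamin A-EGFP minigene reporter cells. Compound incubation 48 hrs at 37 °C in Opti-MEM with 2% FBS; DMSO 0.5% final.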
# ALDH1A1 block: inhibitors of human aldehyde dehydrogenase 1A1; P00352; Purified ALDH1A1, NADH fluorescence, propionaldehyde substrate; Potency, µM (titrated, usually from 75.3 µM), for inactives: at the top dose activity, negative = inhibition, hits mostly inhibitors; 7.3% of 220,000 active; AID 1030;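 further: potency means the concentration at half of the fitted maximal effect; plate controls were no enzyme wells and a reference inhibitor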
# Target sequence (P00352 whole entry, looked up): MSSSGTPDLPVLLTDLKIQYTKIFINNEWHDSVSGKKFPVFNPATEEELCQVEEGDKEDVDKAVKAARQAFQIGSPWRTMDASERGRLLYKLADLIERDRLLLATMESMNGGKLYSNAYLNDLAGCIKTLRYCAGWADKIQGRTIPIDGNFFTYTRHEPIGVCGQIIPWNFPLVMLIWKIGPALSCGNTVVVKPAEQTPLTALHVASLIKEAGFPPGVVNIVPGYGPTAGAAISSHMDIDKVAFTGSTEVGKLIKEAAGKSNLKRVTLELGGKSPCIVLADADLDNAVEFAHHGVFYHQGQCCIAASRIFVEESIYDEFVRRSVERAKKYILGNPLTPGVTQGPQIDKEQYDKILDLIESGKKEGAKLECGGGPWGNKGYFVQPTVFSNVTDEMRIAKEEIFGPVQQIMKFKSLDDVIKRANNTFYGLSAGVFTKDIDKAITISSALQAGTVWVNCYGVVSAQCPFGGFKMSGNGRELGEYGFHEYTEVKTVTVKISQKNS
# HPGD block: inhibitors of human 15-hydroxyprostaglandin dehydrogenase (HPGD); Potency, µM, for the others: top-dose activity change, negative = inhibition, most hits filed as inhibitors; 4.3% of 150,000 active; P15428; purified HPGD, NADH fluorescence kinetic, PGE2 substrate; further: potency means the concentration at half of the fitted maximal effect
# Target sequence (P15428 whole entry, looked up): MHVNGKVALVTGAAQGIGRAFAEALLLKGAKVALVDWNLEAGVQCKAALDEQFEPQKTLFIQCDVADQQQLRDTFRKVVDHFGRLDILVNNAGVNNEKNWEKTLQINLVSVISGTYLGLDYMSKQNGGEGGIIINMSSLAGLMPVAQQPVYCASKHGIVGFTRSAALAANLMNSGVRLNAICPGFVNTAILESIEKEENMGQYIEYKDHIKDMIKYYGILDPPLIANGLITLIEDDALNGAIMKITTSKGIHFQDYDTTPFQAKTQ
#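 20 nM HPGD preincubated 15 min at room temperature with compound in 50 mM Tris-HCl pH 8, 0.01% Tween 20. Started with 1 mM NAD+ and 30 uM prostaglandin E2; NADH fluorescence (360/450 nm) read 5 times over 30-s intervals, last minus first.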
# * = called active by the depositor; ? = inconclusive; nt = no result shown; [ ] = another dose, or the depositor's remark. Unless noted, the call rests on the fitted dose curve; in most records, active means well fitted inhibition curve with a large enough effect (not every such curve was filed as active); inconclusive means small, poorly fitted or top-dose-only effect, or another doubt; inactive means no such curve, though single readings can be large or run the other way. Unless noted, on the % scale 0 is the no-effect control and ±100 the full control effect.
SMILES,PNC inhibitor,ALOX12 inhib,Lamin A splicing,ALDH1A1 block,HPGD block
CN1C(=O)CC(C(=O)O)SC1=Nc1cc(Cl)cc(Cl)c1 (configuration not stated),-86.9*,0.0%,?,-2.0%,-16.9%
CNc1cc(N2CCCC2)ccc1[N+](=O)[O-],nt,nt,9.9%[46 µM],6.8%,nt
COCCNC(=O)/C(C#N)=C/c1cccc(NC(=O)c2ccccc2Cl)c1,23.9,0.8%,-12.2%,15.8µM*,?
Cc1ccc(OCc2nnc(SCC(=O)N3CCOCC3)n2C)cc1,-106.5*,1.0%,5.6%,-1.4%,-14.5%
CCc1cccc(C)c1NC(=O)c1cc(S(=O)(=O)N2CCCCCC2)cn1C,nt,nt,2.3%[46 µM],nt,nt
N#CCCn1c(=O)c(-c2ccc(F)cc2)nc2cnc(Oc3cccc(Cl)c3)nc21,nt,5.9%,nt,?,-18.1%
Cc1cc2nc(N)sc2cc1C,-90.9*,1.9%,6.5%,-0.6%,-11.7%
CCCNC(=S)N1CCN(C(c2ccccc2)c2ccccc2)CC1,32.2,2.8%,?,?,-10.5%
S=c1[nH]nc(-c2ccc(Cl)cc2Cl)n1Cc1ccccc1,?,-21.7%,-2.9%,31.6µM*,15.8µM*
O=C(O)c1cc2ccccc2c2cc(Br)ccc12,nt,nt,nt,-6.4%,nt
Cc1ccc(S(=O)(=O)/N=c2\sccn2C)cc1,99.2,4.1%,4.6%,11.1%,-7.2%
CCCn1c(O)c(N=Nc2ccc3ccccc3n2)c2ccccc21,-115.0*,-0.7%,-13.9%,-13.4%,-6.0%
O=C1CC(c2ccccc2Cl)=NN(c2ncnc3ccccc23)C1=O,nt,nt,?,0.631µM*,nt
Cc1ccc(C(=O)Nc2cccc(C(=O)NCc3ccccc3)c2)o1,-9.8,3.7%,?,-2.0%,-19.1%
O=C(c1ccccc1)c1ccccc1N1C(=O)C=CC1=O,nt,nt,nt,3.16µM*,nt
COc1ccccc1NC(=O)CSC1=Nc2ccccc2C2=NC(CCC(=O)NCc3ccco3)C(=O)N12 (configuration not stated),nt,nt,14.8%[46 µM],nt,nt
O=C(c1c[nH]c(C(=O)C(Cl)(Cl)Cl)c1)c1ccccc1Br,nt,nt,7.4%[9.22 µM],1.78µM*,nt
Cc1ccc(-n2ncc(C(=O)NC3CCN(Cc4ccccc4)CC3)c2C2CCN(C(=O)OC(C)(C)C)CC2)cc1C,nt,nt,-25.4%[46 µM],nt,nt
COc1cc(/C=C/C(=O)O)cc(S(=O)(=O)Nc2ccc3nc(SC)sc3c2)c1OC,nt,nt,-8.9%[46 µM],11.0%,nt
CC(C)N(C(=O)CSc1nnc(CNc2ccc(F)cc2)o1)C(C)C,-100.0*,-6.9%,-11.4%,0.9%,-10.6%
Clc1ccccc1CSc1ncn(-c2ccccc2)n1,17.4,2.4%,?,-2.9%,17.8µM*
CCOc1ccc(C=Nc2cccc3ncccc23)cc1,nt,nt,nt,17.8µM*,nt
Cc1cc(F)c(Nc2ncnc3cc(OCc4ccccc4)ccc23)cc1O,nt,-2.5%[0.00818 µM],nt,-12.2%,-19.7%
COc1ccc(NC(=O)C2CCN(S(=O)(=O)c3cc(-c4noc(C)n4)ccc3C)CC2)cc1,nt,nt,2.7%[46 µM],nt,nt
CCC(CC)C(=O)Nc1nnc(-c2cccs2)s1,7.9,-6.5%,2.6%,?,?
SMILES,PNC inhibitor,ALOX12 inhib,Lamin A splicing,ALDH1A1 block,HPGD block
Cc1cc(S(=O)(=O)N2CCN(c3ccccc3O)CC2)c(C)s1,39.8,-5.9%,-17.3%,?,-5.8%
CN(C)C(=O)c1ccc(-c2nc(N(C)Cc3ccco3)c3ccccc3n2)cc1,nt,-2.0%,?,?,12.6µM*
Cc1ccccc1Nc1ncnc(N)n1,nt,nt,-20.3%[9.22 µM],13.4%,nt
Cn1c(SCC(=O)N2CCN(c3ccccc3)CC2)nnc1-c1ccccc1,15.0,-1.1%,?,7.94µM*,-1.2%
Cc1cc2cc(CN(Cc3cccs3)S(=O)(=O)c3ccc4c(c3)OCCO4)c(=O)[nH]c2cc1C,?,0.4%,-9.7%,0.0%,-9.5%
CN(C)S(=O)(=O)c1cccc(NC(=S)Nc2ccc3cn[nH]c3c2)c1,nt,nt,-5.7%[46 µM],22.4µM*,nt
COc1ccc(-n2nnnc2SCC(=O)Nc2ccccc2N2CCOCC2)cc1OC,nt,nt,?,3.8%,nt
O=C(Cn1nc(-c2ccccc2Cl)ccc1=O)Nc1ccccc1-c1ccccc1,nt,nt,-6.4%[46 µM],0.5%,nt
CCOC(=O)c1c(C)oc2nc(C)nc(NCC3CCN(Cc4cccc(Cl)c4)CC3)c12,nt,nt,-11.1%[46 µM],nt,nt
COc1ccc(Br)cc1S(=O)(=O)NNC(=O)c1c(C)nc2ccccn12,nt,nt,9.1%[46 µM],?,nt
CCCC(=O)NC(=S)Nc1ccccc1C(F)(F)F,5.8,-15.0%,14.3%,?,-13.8%
Cc1sc(NC(=O)c2ccco2)c(CN2CCN(Cc3ccccc3)CC2)c1C,nt,nt,?,28.2µM*,nt
Cc1nn(CCC(=O)N2CCN(c3ccccc3)CC2)c(C)c1S(=O)(=O)N1CCCC1,nt,nt,10.7%[46 µM],nt,nt
CCCCCCN(C(=O)CCCCCN1C(=O)NC(C2CCCCC2)C(C(=O)OCc2ccccc2)=C1C)C(C(=O)NCCCC)c1ccc(OCC(=O)OC)c(C(=O)OC)c1 (configuration not stated),nt,-4.7%,nt,28.2µM*,-15.8%
CCCc1cc(-c2n[nH]c(=S)n2C(C)c2ccccc2)cs1 (configuration not stated),28.2,-29.8%,?,?,12.6µM*
Cc1c(-c2ccc(Cl)cc2)noc1C1CCN(CCc2ccccc2)CC1,nt,-7.9%,nt,3.1%,0.2%
CCN(Cc1ccccc1)c1ccc(/C=C(\C#N)c2ccccn2)cc1,?,5.1%,-12.5%,14.1µM*,nt
CCNc1ncc2nc(-c3ccc(OC)cc3)c(=O)n(CCOC)c2n1,nt,nt,-3.7%,?,nt
Cc1ccc(N(CCC#N)C(=O)CCl)cc1C,?,4.3%,?,0.355µM*,-3.7%
COc1ccccc1N(C)S(=O)(=O)c1ccc(C(=O)NCC(C)C)cc1,8.2,-5.2%,-2.9%,-0.9%,25.1µM*
COc1ccc(Oc2ncc3nc(C)c(=O)n(CCC#N)c3n2)cc1,nt,5.9%,nt,?,-20.9%
CCC#CCOCC(=O)Nc1ccccc1,nt,-3.4%,nt,?,-11.6%
COc1cc(OC)cc(C(=O)NC(=S)NNC(=O)c2cnccn2)c1,?,1.3%,?,39.8µM*,-26.1%
O=C(NCc1ccccn1)C1CCN(Cc2cnn(-c3ccccc3)c2-n2cccc2)CC1,-11.8,6.0%,-3.3%,25.1µM*,-13.6%
COC(=O)c1cc(C(=O)c2ccccc2)n2c(=O)/c(=C\N(C)C)sc12,nt,nt,nt,3.16µM*,nt
Cc1ccc(-n2ncc(C(=O)NCCN3CCc4ccccc4C3)c2C2CCNCC2)cc1C,nt,nt,10.6%[46 µM],nt,nt
O=C(c1ccco1)N1CCC2(CCCN(c3ccccc3)C2)CC1,nt,-12.0%,nt,?,-2.2%
O=C(c1csc(Nc2ccccc2Cl)n1)N1CCCC1,30.3,4.7%,-5.3%,22.4µM*,15.8µM*
COc1ccc(-n2c(C)cc(/C=N/Nc3nnc(C)n3N)c2C)cc1,22.0,-2.9%,1.2%,12.6µM*,-18.9%
CC(Cl)C(=O)NN=C(c1ccccc1)c1ccccc1 (configuration not stated),nt,nt,13.1%[46 µM],1µM*,nt
